Screening results deposited in PubChem by National Center for Advancing Translational Sciences (NCATS).
In the library only some 12% were active in any assay of this set; here they are far more common.
G9a inh: qHTS Assay for Inhibitors of Histone Lysine Methyltransferase G9a; G9a H3K9 monomethylation, AlphaScreen, 2 h; Potency, µM (doses to about 102 µM), most hits filed as inhibitors; 350,000 tested, 8.8% active; also: nearly all actives have a fitted effect of over 75% in size
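Using a bead-based AlphaScreen, monomethylated H3K9 product from 2 h room-temperature reactions (G9a 20 nM, peptide 500 nM, SAM 20 uM) was detected with 0.5 ug/mL rabbit anti-H3K9me1 antibody.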
L3MBTL1 inh: qHTS Assay for the Inhibitors of L3MBTL1 | Lethal(3)malignant brain tumor-like protein 1 (Homo sapiens), Q9Y468 | AlphaScreen L3MBTL1–H3K9me1 peptide binding | Potency, µM (series often up to 57.1 µM), usual class: inhibitors | 230,000 tested, 0.66% active | AID 485360, 2010; also: nearly all actives have a fitted effect of over 60% in size
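First, the protein-peptide complex forms for 30 min at room temperature (L3MBTL1 50 nM, biotinylated H3K9me1 peptide 75 nM). Next, compounds are pin-transferred and incubated 30 min. Finally, AlphaScreen beads are added and read after 30 min.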
Sfp inh: qHTS Assay for Inhibitors of Bacillus subtilis Sfp phosphopantetheinyl transferase (PPTase) | Biochemical Sfp PPTase activity, qHTS | Potency, µM, hits mostly inhibitors | 310,000 tested, 3.5% active | AID 1490, 2009;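 also: the enzyme is Sfp with the accession as filed and its product quenches rhodamine fluorescence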
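Sfp 15 nM + cpd, 15 min RT; start w/ rhodamine-CoA 5 uM, BHQ-2-YbbR 12.5 uM (final); 50 mM Hepes pH 7.6, 10 mM MgCl2, 0.01% NP-40, 0.01% BSA; read 525/598 nm at 0 and 30 min.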
JMJD2A Tudor inh: qHTS Assay for Inhibitors of JMJD2A-Tudor Domain. Lysine-specific demethylase 4A (Homo sapiens), O75164. AlphaScreen JMJD2A-Tudor / H3K4me3 peptide binding. 390,000 tested, 4.4% active. Potency, µM (doses to about 114 µM), most hits filed as inhibitors. AID 504339, 2011; also: nearly all actives have a fitted effect of over 50% in size
HP1b binding inh: HTS for Inhibitors of HP1-beta Chromodomain Interactions with Methylated Histone Tails; Chromobox protein homolog 1 (Homo sapiens), P83916; AlphaScreen HP1-beta / biotin-H3K9me3 peptide binding; Potency, µM (highest dose often 114 µM), hits mostly inhibitors; 390,000 tested, 0.56% active; also: nearly all actives have a fitted effect of over 70% in size
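AlphaScreen: HP1-beta (50 nM) preformed 30 min with biotin-H3(1-18)K9me3 peptide (50 nM) in PBS pH 7.4, 0.01% Tween-20. Compound added for 30 min at RT, then streptavidin donor/nickel chelate acceptor beads (10 ug/mL) for 30 min.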
BAZ2B inh: qHTS Assay for Inhibitors of BAZ2B | 360,000 tested, 4.4% active | AlphaScreen BAZ2B-H3K14Ac peptide displacement | AID 504333, 2011 | Potency, µM (titrated, usually from 114 µM), usual class: inhibitors | Bromodomain adjacent to zinc finger domain protein 2B (Homo sapiens), Q9UIF8; also: nearly all actives have a fitted effect of over 60% in size
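AlphaScreen luminescence quantifies BAZ2B engagement of H3K14Ac peptide; the protein and biotinylated peptide are both at 50 nM final, buffer PBS pH 7.4 with 0.01% Tween-20, all steps at room temperature.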
Hits are given with their value; i = inactive; ? = inconclusive; nt = no result given; [ ] = remark or other dose. Calls follow the shape of the dose curve; as a rule, active = well fitted curve in the direction sought with a large enough effect; inconclusive = small, poorly fitted or top-dose-only effect, or another doubt; inactive = no such curve, though single readings can be large; an effect the other way counts as inactive or inconclusive.

SMILES	G9a inh	L3MBTL1 inh	Sfp inh	JMJD2A Tudor inh	HP1b binding inh	BAZ2B inh
COc1ccc(NS(=O)(=O)c2ccc(NC(=O)c3cnn4c(C(F)F)cc(-c5ccc(C)cc5)nc34)cc2)cc1	nt	i	i	nt	nt	i
COc1ccc(-c2nc3scc(CCNS(=O)(=O)c4c(C)noc4C)n3n2)cc1OC	i	nt	nt	i	i	i
CC(C(=O)O)n1nc2ccccc2n1 (stereo unspecified)	i	i	i	i	i	?
CC(C)CN(C(=O)c1cccc(S(=O)(=O)N2CCN(C)CC2)c1)C1CCS(=O)(=O)C1 (stereo unspecified)	i[0.501 µM]	i	nt	i	i	i
O=C(/C=C/c1ccc(Br)cc1)NC(=S)N1CCOCC1	70.8µM	i	i	i	i	i
CCc1ccc(-n2nc(C)c3c(C(=O)N4CCN(c5cccc(Cl)c5)CC4)cc(C)nc32)cc1	i	nt	nt	i	i	i
CC[C@]12C(=O)N(C)C[C@H]([C@@H]3C(=O)N(C)C(=O)[C@@H]31)N2C(=O)c1ccc(F)cc1	nt	nt	nt	i	i	nt
O=C(Nc1ccc(S(=O)(=O)Nc2cnc3ccccc3n2)cc1)c1ccc(Cl)cc1Cl	nt	nt	nt	i	i	nt
COc1ccccc1CNC(=O)C1=CCN(S(=O)(=O)c2ccc(C)cc2)CC1	50µM	nt	i	i	i	i
O=C(NCC1CC1)c1ccc2nc(-c3ccoc3)c(-c3ccoc3)nc2c1	nt	nt	nt	i	i	nt
Cc1ccccc1-n1c(=O)c2ccccc2n2c(=O)[nH]nc12	i	i	i	i	i	i
Nc1nc(SCC(=O)N2CCOCC2)n[nH]1	i	i	i	i[11.4 µM]	i	i
N#Cc1cccc(N=c2ssnc2Cl)c1	0.89µM	i	7.9µM	13µM	?	28µM
CC(=O)c1ccc(NC(=O)CSc2ccsc2[N+](=O)[O-])cc1	50.1µM	i	i	?	i	35.5µM
N#Cc1ccsc1NC(=O)C1CCN(C(=O)c2ccc(Cl)cc2)CC1	50.1µM	i	nt	i	i	i
COc1ccccc1CNC(=O)CCCCn1c(=O)c2ccccc2n(Cc2ccccc2C)c1=O	i	nt	nt	i	i	?
Cc1ccc(CN2C(=O)N/C(=C\c3ccc(-c4ccc(C(=O)O)cc4C)o3)C2=O)cc1	40µM	?	i	?	i	40µM
Cc1cc(C)c2nc(N(CCCN(C)C)C(=O)c3ccc(S(=O)(=O)N4CC(C)OC(C)C4)cc3)sc2c1 (stereo unspecified)	?	i	nt	i	i	i
CCCc1[nH]nc2c1C(c1cc(OC)ccc1F)C(C#N)=C(N)O2 (stereo unspecified)	40µM	i	i	i	i	?
COc1ccc(CNc2cccc3[nH]c(C(F)(F)F)nc23)cc1	i[2.33 µM]	nt	i	?	i	?
COc1ccc(N2CCN(C(=O)CSc3n[nH]c(-c4ccccc4)n3)CC2)cc1	16µM	nt	nt	i	i	i
CCc1ccccc1NC(=O)Cn1nnc(C(=O)Nc2ccc(OC)c(OC)c2)c1N	i	nt	nt	i	i	i
COc1cc(-c2nnc3sc(Cc4ccc(Cl)cc4)nn23)cc(OC)c1OC	nt	nt	nt	i	i	nt
COc1ccc(OC)c(-c2cc(C(=O)NCCCn3ccnc3)no2)c1	i	i	i	?	i	?
COCCCn1c(=O)c2ccccc2n(Cc2ccccc2)c1=O	6.3µM	i	i	i	i	?
SMILES	G9a inh	L3MBTL1 inh	Sfp inh	JMJD2A Tudor inh	HP1b binding inh	BAZ2B inh
COC(=O)c1cc2c(ccn2-c2ccc(F)cc2)n1Cc1cccc(OC)c1	i	i	i	?	i	i
COC(=O)C1=C(C)Nc2c(c(=O)n(C)c(=O)n2C)C1c1cccc(O)c1 (stereo unspecified)	nt	i	i	i	i	i
O=C(C1CCCCC1)N1CCN(c2ccccc2F)CC1	i[12.7 µM]	nt	i	i	i	i
Cc1cc(C)c2sc(N(CCCN(C)C)C(=O)c3ccc(S(=O)(=O)N(C)C4CCCCC4)cc3)nc2c1	35.5µM	i	nt	?	?	?
CC(=O)Nc1ccc(NC(=O)CCc2nc3sc4c(c3c(=O)[nH]2)CCCC4)cc1	i[0.501 µM]	i	nt	i	i	i
CC(=O)NC1=NC(=O)/C(=C/c2cc(C)n(-c3ccc(NC(C)=O)cc3)c2C)S1	?	nt	44.7µM	i	i	?
C=CCn1c(N)c(C(=O)N2CCOCC2)sc1=S	?	nt	i	i	i	i
O=C(C1=C(O)C(=O)N(Cc2ccco2)C1c1cccnc1)c1cc2ccccc2o1 (stereo unspecified)	?	nt	?	?	i	i
CCC1CCCCN1Cc1ccc(OC)c(C)c1 (stereo unspecified)	50.1µM	nt	i	7.08µM	?	56.2µM
COc1ccc(S(=O)(=O)N[C@@H](C)C(=O)OCC(=O)Nc2cc3oc4ccccc4c3cc2OC)cc1	i	i	i	i	i	i
C=CCOc1ccc(/C(O)=C2/C(=O)C(=O)N(CCCn3ccnc3)C2c2ccco2)cc1 (stereo unspecified)	20µM	i	i	?	i	50µM
CC[N+](C)(CC)CCC(c1ccccc1)C1CCCCC1 (stereo unspecified)	?	i	i	?	?	50µM
COc1cc(N=c2ssnc2Cl)cc(OC)c1	?	i[11.4 µM]	1.8µM	28µM	i	45µM
Cc1ccc(C(=O)NNc2c3ccccc3nc3ccccc23)cc1	18µM	i	25µM	i	i	?
OC[C@@H](O)COc1cccc2ccccc12	nt	nt	i	nt	nt	nt
CCCCC[C@H](O)/C=C/[C@@H]1[C@H]2C/C(=C/CCCC(=O)O)C[C@H]2C[C@H]1O	i	nt	i	nt	nt	nt
CC(=O)Nc1ccc(NC(=O)C(Sc2ccccc2)c2ccccc2)cc1 (stereo unspecified)	i[12.7 µM]	i	i	i	i	i
O=c1cnnc(N/N=C/c2cccs2)[nH]1	nt	nt	?	i	i	79µM
Cc1ccc(NC(=O)c2cc(C(=O)Nc3ccc(C)cc3)n(C)n2)cc1	nt	nt	nt	i	i	nt
Cc1csc(C(C)N(C)C(=O)c2ccc(OC3CCN(Cc4ccccn4)CC3)cc2)n1 (stereo unspecified)	71µM	nt	i	i	i	?
COc1ccc(Nc2nc(N3CCCC3)c3ccccc3n2)cc1	i[12.7 µM]	nt	?	44.7µM	?	?
Cc1cc(=O)[nH]c(NCc2ccc(Cl)cc2)n1	i	i	i	i	i	i
CCOC(=O)c1cc(-c2ccccc2)n(CC(=O)Nc2ccc(OC)cc2OC)c1C	i	nt	nt	22µM	i	i
O=C(O)CCSc1ccccn1	14µM	i	50µM	i	i	i
CCCSc1nc(-c2ccc(OC)cc2)cc(-c2ccccc2OC)c1C#N	1.8µM	nt	nt	i	i	i
N#C/C(=C\C=C\c1ccccc1[N+](=O)[O-])c1nc(-c2ccc3c(c2)OCO3)cs1	i	i	i	i	i	i
COc1ccc(-c2nc(CS(=O)CC(=O)NC3CCCc4ccccc43)c(C)o2)cc1OC (stereo unspecified)	?	nt	i	i	i	i
O=[N+]([O-])c1ccc(O)c(-c2nn[nH]n2)c1	?	nt	i	3.2µM	?	2.8µM
Cc1cccn2c(=O)c(C=O)c(Sc3ncccn3)nc12	40µM	i	i	i	i	i
